Screening results from PubChem BioAssay.
A selection: hits, their analogues and other compounds. The true share with any hit is near 27%.
CYP2C9 activ: activators of human CYP2C9; activation factor at 5 µM; AID 1024; recombinant CYP2C9, luciferin-H conversion, luminescence; stronger effect = higher value; factor 1 = untreated enzyme, 0 = blocked; 96,000 tested, 1.4% active; P11712;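 active = activation factor of 2 or more for CYP2C9 at a 5 µM dose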
Target sequence (P11712 whole entry, looked up): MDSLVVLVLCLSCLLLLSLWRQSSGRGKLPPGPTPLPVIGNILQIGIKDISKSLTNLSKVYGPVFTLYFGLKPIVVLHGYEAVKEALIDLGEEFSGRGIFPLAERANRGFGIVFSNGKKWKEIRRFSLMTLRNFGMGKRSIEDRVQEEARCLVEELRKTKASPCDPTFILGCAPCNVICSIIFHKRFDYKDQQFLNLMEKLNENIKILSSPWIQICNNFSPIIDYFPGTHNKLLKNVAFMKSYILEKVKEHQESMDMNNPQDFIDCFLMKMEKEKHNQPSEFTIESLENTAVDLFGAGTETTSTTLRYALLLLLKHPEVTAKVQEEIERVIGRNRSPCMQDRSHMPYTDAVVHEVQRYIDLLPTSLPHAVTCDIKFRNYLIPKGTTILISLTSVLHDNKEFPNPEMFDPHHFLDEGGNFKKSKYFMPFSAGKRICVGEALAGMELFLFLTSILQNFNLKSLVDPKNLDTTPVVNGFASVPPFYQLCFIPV
EphB4 ephrin blk: blocks human EphB4 binding to ephrin-B2; P54760; AID 720; EphB4 LBD / TNYL-RAW-Alexa532 peptide, fluorescence polarization; 97,000 tested, 0.15% active; inhibition, % at 7 µM;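 active = inhibition above the screen-wide mean inhibition plus 3 SD, cut at about 15% in these data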
CYP2C19 inh: human CYP2C19 inhibition. P33261. CYP2C19 Supersomes, luciferin-H EGE luminescence, 30 min. inhibition, % at 5 µM. 96,000 tested, 21% active. AID 778;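 active = CYP2C19 inhibition above a set limit at 5 µM in the primary screen, cut at about 50% in these data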
CYP2C9 inhib: human CYP2C9 inhibition. P11712. CYP2C9 Supersomes, luciferin-H conversion, luminescence. inhibition, % at 5 µM. 96,000 tested, 20% active. AID 777;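 active = blocking of liver enzyme CYP2C9 beyond about 50% at 5 µM, limit read from the data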
CYP2C19 act: activators of human cytochrome P450 2C19; activation factor at 5 µM; 96,000 tested, under 10 active; P33261; recombinant CYP2C19, luciferin-H EGE luminescence; stronger effect = higher value; 0 = fully inhibited enzyme, 1 = untreated enzyme;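 active = activation factor of at least 2 at 5 µM in the primary screen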
Numbers stand for hits; - = inactive; . = no result given.

SMILES	CYP2C9 activ	EphB4 ephrin blk	CYP2C19 inh	CYP2C9 inhib	CYP2C19 act
O=C(CSc1nc(N2CCCCC2)nc(N2CCCCC2)n1)N1CCN(c2ccccc2)CC1	-	.	77	83	-
CCc1nnc(NC(=O)CSc2nnc(CCc3nc4ccccc4[nH]3)n2C)s1	-	-	-	-	-
CCOC(=O)c1ccc(Nc2nc(C(=O)OCC)nc3ccccc23)cc1	-	-	56	-	-
CC(C)c1ccccc1N=C1SCCN1C1CCS(=O)(=O)C1 (stereo not drawn)	-	-	58	-	-
CCCOC(=O)CSC1=C(C#N)C(c2ccc3c(c2)OCO3)CC(=O)N1 (stereo not drawn)	-	-	92.2	97.2	-
NC1=NS(=O)(=O)NC1c1ccc(Cl)cc1 (stereo not drawn)	-	-	-	-	-
Brc1ccc(Nc2nc3ccccc3n3nnnc23)cc1	-	-	-	-	-
COCCOC(=O)c1cc(C(=O)c2cc(F)ccc2O)coc1=N	.	-	.	.	.
Cc1cc(C)nc(N2CCCC(C(=O)Nc3cc(F)ccc3C)C2)n1 (stereo not drawn)	-	-	64.7	-	-
N#CC1=C(SCc2ccccc2)NC2=C(C(=O)CCC2)C1c1ccc2c(c1)OCO2 (stereo not drawn)	-	-	-	-	-
c1ccc(OCCSc2nnc3sc4ccccc4n23)cc1	-	-	-	-	-
Cc1ccccc1OCCCC(=O)Nc1nccs1	-	-	80	-	-
COc1ccc(CCN(C(=O)c2ccc(F)cc2)C2=CC3CCC(C2)N3C)cc1OC (stereo not drawn)	-	.	-	-	-
CCOc1cc(NC(=O)c2ccccc2[N+](=O)[O-])c(OCC)cc1NC(=O)CC(C)C	-	-	-	-	-
COc1ccc(-c2noc(CCC(=O)Nc3ccc4c(c3)OCCO4)n2)cc1	-	-	65.6	76.2	-
Cc1ccc(C2CC(=O)c3cnc(N4CC(C)CC(C)C4)nc3C2)cc1 (stereo not drawn)	-	.	-	-	-
COc1cccc(C(=O)OCC(=O)Nc2ccccc2N2CCOCC2)c1	-	-	-	51	-
COc1ccc2[nH]c(=O)c(CN(Cc3cccs3)S(=O)(=O)c3cccc4nsnc34)cc2c1	-	-	-	-	-
Cc1ccc(-c2nc3cnccn3c2Nc2c(C)cccc2C)o1	-	-	99	63	-
COc1ccc(N(CC(=O)Nc2ccc(F)c(Cl)c2)S(=O)(=O)c2c(C)noc2C)cc1	-	-	-	-	-
O=C(CN(Cc1ccco1)C(=O)Cn1nnc(-c2ccc(F)cc2)n1)NC1CCCC1	-	-	-	-	-
COc1cccc(C(=O)/C=C/Nc2cccc(O)c2)c1	-	-	91	-	-
O=C1c2ccsc2SCCN1Cc1c(Cl)cccc1Cl	-	-	97	89	-
CCOc1cc(NC(=O)C2CC2)c(OCC)cc1NC(=O)c1ccccn1	-	-	-	-	-
CC(C)C(NS(=O)(=O)c1cccs1)C(=O)N(C)Cc1ccccc1 (stereo not drawn)	-	-	96.4	95.5	-
SMILES	CYP2C9 activ	EphB4 ephrin blk	CYP2C19 inh	CYP2C9 inhib	CYP2C19 act
CCNC(=O)n1nccc1C(C)Oc1ccc(Cl)cc1 (stereo not drawn)	-	-	88	71	-
CCOC(=O)c1ccc(N2C(=O)c3n[nH]c(C)c3C2c2ccc(OC)cc2OC)cc1 (stereo not drawn)	.	-	.	.	.
CCn1c2ccc(OC)cc2c2nc3ccccc3nc21	.	-	.	.	.
Cc1ccc(C(=O)Nc2cccc(C(=O)NCc3ccco3)c2)cc1	-	-	-	83	-
COc1ccc(N2C(=O)CCC(C(=O)c3ccccc3)=C2C)cc1	-	.	94.9	-	-
O=C(CC1SC(=NC2CCCCC2)NC1=O)Nc1ccccc1 (stereo not drawn)	.	-	.	.	.
Cc1cc(C)c2c(n1)sc1c(=O)[nH]c(SCc3ccccc3)nc12	-	-	-	64	-
COc1ccc(-c2nsc(C(=O)N(c3ccc(F)cc3)C(C(=O)NC3CCCC3)c3ccc(OC)cc3)c2N)cc1 (stereo not drawn)	-	.	-	-	-
CCC(C)(C)n1nnnc1C(c1ccc(O)c(OC)c1)N1CCN(c2nc3ccccc3s2)CC1 (stereo not drawn)	-	.	-	77.3	-
CC(C)Cn1c(CN2CCCCC2C)nc2c1c(=O)n(C)c(=O)n2C (stereo not drawn)	-	-	-	-	-
COc1ccc(-c2ccc(-c3noc(C(C)C)n3)c(OC)n2)cc1	-	-	66	72	-
CCC(C)OC(=O)C1=C(C)NC2=C(C(=O)C(C(=O)OC)C(C)C2)C1c1ccc(N(C)C)cc1 (stereo not drawn)	-	-	-	-	-
Cc1cc(C)c(C(=O)COc2cccnc2[N+](=O)[O-])cc1C	-	-	63.1	-	-
Cc1cc(Cl)c(S(=O)(=O)NCc2cccnc2)cc1OCC(=O)NC1CCCCC1	-	-	-	58	-
CC1(C)CC(=O)C2=C(C1)Oc1ncn(Cc3ccco3)c(=N)c1C2c1ccccc1 (stereo not drawn)	-	-	-	-	-
Cc1nn(Cc2c(F)c(F)c(F)c(F)c2F)c(C)c1NC(=O)c1nn(C)cc1[N+](=O)[O-]	-	-	-	-	-
COc1cccc(-n2nc(-c3ccnn3-c3ccccc3)c(=O)n(C)c2=O)c1	-	-	62	-	-
Cc1cc(C)c2c(-n3cccc3)n[nH]c2n1	-	-	-	-	-
CC(C)(C)C(=O)Nc1ccc2oc(-c3cc(F)c(F)cc3Cl)nc2c1	-	-	-	-	-
Cc1ccc(NC(=O)CSC2=C(C#N)C(c3ccc4c(c3)OCO4)C3=C(CCCC3=O)N2)c(C)c1 (stereo not drawn)	-	-	88	93	-
Cc1ccc(C(=O)/C=C/c2ccccc2)o1	-	-	69	57	-
CCOC(=O)N1CCN(c2nnnn2-c2ccccc2)CC1	-	-	91	-	-
Cc1ccc(CN2C(=O)/C(=C3\SC(N4CCOCC4)=NC3=O)c3cc(Br)ccc32)cc1	-	.	-	-	-
CCn1c(-c2ccc3ncccc3c2)n[nH]c1=S	-	-	-	-	-
COc1ccc(Cl)cc1NC(=O)CC(C)c1ccccc1 (stereo not drawn)	4	-	85	-	-
SMILES	CYP2C9 activ	EphB4 ephrin blk	CYP2C19 inh	CYP2C9 inhib	CYP2C19 act
CCn1c(CNC(=O)c2ccccc2)nc2ccccc21	.	-	.	.	.
O=C(Cn1nnc(-c2ccccc2)n1)OCc1ccccc1	-	-	-	-	-
COc1ccc(C(=O)Nc2cc(C(=O)NCCc3ccccc3)ccc2Cl)cc1	-	-	57.3	82.9	-
O=S(=O)(Nc1ccncc1)c1ccc(Cl)cc1	-	-	-	-	-
CN(CC(=O)NCc1ccco1)S(=O)(=O)c1cccc2cccnc12	-	-	-	-	-
COCCCNC(=O)c1ccc(N(C)S(=O)(=O)c2ccc(OC)cc2)cc1	-	-	-	70	-
COc1cc(S(=O)(=O)NC2CCCCC2)ccc1F	2.1	-	85	-	-
Nn1c(SCC(=O)Nc2ccc(F)cc2)nnc1-c1ccccn1	-	-	-	-	-
CCc1ccc(C2(C)SC(NC(C)=O)=NN2C(C)=O)cc1 (stereo not drawn)	-	-	70.8	-	-
CCOC(=O)C1CCCN(Cc2nc(N)nc(Nc3ccc(OC)cc3)n2)C1 (stereo not drawn)	-	-	-	-	-
O=C(NCCSc1c[nH]c2ccccc12)c1ccc(Br)o1	-	-	-	85.8	-
CCOc1cc(/C=C2/SC(=Nc3ccccc3)N(Cc3cccnc3)C2=O)ccc1OCC#N	-	-	-	-	-
Cc1cc2ccccc2n2c(SCC(=O)NCc3cccs3)nnc12	-	-	64.4	-	-
COCc1nnc(SCC(=O)NCc2ccccc2)n1-c1ccccc1	-	-	-	-	-
